Only some compounds are listed: those with a hit (about 7.9% of all), similar ones and a draw of the others.
HCMV antiviral – blocks human cytomegalovirus replication; HFF cells, HCMV-luciferase reporter, 72 h; active compounds read low; activity change, negative = inhibition, % at 57.5 µM; hit rate 4.5% among 410,000; AID 1259415; in the data active = activity change below about -60%; inconclusive = no clear call, values can overlap the other calls; inactive = above about -39%
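Human foreskin fibroblasts infected with luciferase-reporter HCMV at MOI 1 PFU/cell, compounds at two doses. Luciferase measured 72 h post infection; normalized to buffer-only basal and Salinomycin (10uM) controls.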
MARV entry inh – Marburg virus entry inhibition; hit rate 1.8% among 300,000; AID 540276; Potency, µM (highest dose often 37.8 µM), for the others: at the highest dose activity change, negative = inhibition, hits mostly inhibitors; Marburg virus pseudotyped entry inhibition, cell reporter; calls by dose curve; tested in HEK293 cells; also: potency is read from the fitted curve at half-maximal effect
HCV inh – HCV inhibition; Potency, µM (titrated, usually from 41.8 µM), for inactives: at the highest dose activity change, negative = inhibition, most hits filed as inhibitors; hit rate 3.4% among 340,000; Huh7.5.1 HCVcc-Cre infection, luciferase reporter, 44 h; AID 651820; active = well fitted inhibition curve with a large enough effect; inconclusive = small, poorly fitted or top-dose-only effect, or another doubt; inactive = no such curve, though single readings can be large or run the other way; also: potency is read from the fitted curve at half-maximal effect
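Whole-lifecycle infectious HCVcc-Cre system; cells 1,000/well, compound then virus (~0.5 moi) added 4 h after plating, 44 h culture. Luciferase read 15 sec following 15 min substrate incubation, room temp.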
LASV entry inh – inhibitors of Lassa virus binding or cell entry; Lassa virus pseudotype entry inhibition, cell reporter; Potency, µM (highest dose often 37.9 µM), without a hit: at the highest dose activity change, negative = inhibition, actives largely listed as inhibitors; hit rate 1.2% among 300,000; AID 540256; calls by dose curve; tested in HEK293 cells; also: potency is read from the fitted curve at half-maximal effect; nearly all actives have a fitted effect of over 50% in size
FMDV antiviral – blocks foot and mouth disease virus; FMDV antiviral cell-based qHTS; Potency, µM (highest dose often 57.9 µM), inactives show at the highest dose activity change, negative = inhibition, most hits filed as inhibitors; hit rate 1.2% among 410,000; calls by dose curve; tested in HEK293T cells; also: read-out not given here; potency is read from the fitted curve at half-maximal effect; nearly all actives have a fitted effect of over 45% in size
* marks the source's active call; other numbers are inactive results; ? = inconclusive; nt = no result shown; [ ] = remark or other dose. % is scaled to controls: 0 for no effect and ±100 for the full control effect.

SMILES | HCMV antiviral | MARV entry inh | HCV inh | LASV entry inh | FMDV antiviral
Cc1nc(C)c(C(=O)N/N=C/c2cc(Br)ccc2O)s1 | -99* | nt | ? | nt | -1%
CCOC(=O)CNS(=O)(=O)c1cc(-c2nnc(Nc3cccc(O)c3)c3ccccc23)ccc1C | 12 | nt | nt | -20%[46.1 µM] | 12%
COc1ccc(NC(=O)CN(C)C(=O)c2cn(-c3ccccc3)nc2-c2ccc(F)cc2)cc1 | 11 | nt | 11µM* | nt | -21%
COc1ccc(C(=O)Nc2cnn(Cc3c(F)cccc3Cl)c2)cc1OC | 52 | nt | 13µM* | nt | 1%
Cc1ncc2c(c1CNS(=O)(=O)N(C)C)CCN(C(=O)/C=C/c1ccccc1F)C2 | nt | nt | nt | nt | -4%
NCc1csc(NC(=O)Nc2cccc(Cl)c2)n1 | -37 | nt | nt | nt | 14%
COc1ccc(-n2ncc3c(N4CCCCC4)ncnc32)cc1 | nt | nt | ? | nt | 10µM*
CC(C)CCn1c(=O)c2ccccc2n2c(CCl)nnc12 | 15 | ? | ? | ? | 32µM*
COCCn1c(C)cc(C(=O)COC(=O)c2cccc(O)c2)c1C | -36 | nt | -17% | nt | 11µM*
Cc1cccc(NC(=O)c2c(NC(=O)C(F)(F)F)sc3c2CCCCC3)c1 | -100* | nt | nt | ? | ?
CN(C)S(=O)(=O)c1cc(NC(=O)COC(=O)Cc2cccc3ccccc23)ccc1Cl | 57 | -5% | -11% | ? | ?
CC12CCC(=O)C=C1CCC1C2CCC2(C)C(c3csc(N)n3)CCC12 (stereo unspecified) | -93* | ? | 10µM* | 13µM* | 13µM*
CCC(O)CNC(=O)c1cnn(-c2ncc3c(n2)-c2ccccc2CCC3)c1C1CC1 (stereo unspecified) | nt | nt | nt | nt | 38%
CC(C)CN(CC(C)C)C(=O)c1cccc(S(=O)(=O)N2CCc3ccccc32)c1 | -17 | ? | ? | nt | -6%
COc1ccc(CC(=O)Oc2ccc(C(C)(C)C)cc2)cc1S(=O)(=O)N1CCOCC1 | -10 | 24% | ? | -7% | -9%
COc1ccc(OC)c(NC(=O)Cc2c(C)n(C(=O)c3ccc(Cl)cc3)c3ccc(OC)cc23)c1 | -71* | -22%[46.1 µM] | nt | ? | ?
O=C(c1ccc2c(c1)OCO2)N(Cc1cc2ccc(F)cc2nc1N1CCC(O)CC1)CC1CCCO1 (stereo unspecified) | nt | nt | nt | nt | -7%
COc1ccc(/C=N/NC(=O)c2ccc(NC(C)=O)cc2)cc1COc1ccc(F)cc1F | -24 | nt | -16% | nt | ?
CCOC(=O)c1ccc(CN(Cc2ccccc2)S(=O)(=O)c2ccc(C)cc2)cc1 | 0 | nt | nt | 11µM* | 3%
COc1ccc(C(=O)NCc2ccc3c(c2)CCN3C(C)=O)cc1OC | 46 | nt | nt | 14%[46.1 µM] | 6%
COc1ccc(-n2nnc3c(=O)n(Cc4cc(C)ccc4C)cnc32)cc1 | -15 | -23% | ? | 1.2µM* | 6%
COc1nnc(-c2ccc(N3CCCCC3)c(NC(=O)c3ccc(C)cc3)c2)c2ccccc12 | 5 | 2%[46.1 µM] | nt | 15%[46.1 µM] | -22%
Cc1cc(N=Cc2c(O)n(-c3cccc(Cl)c3)c(=O)c3ccccc23)no1 | -60* | -25% | 16% | ? | -18%
Cc1nn(C)cc1CN1CCCC(C(=O)c2ccc(-c3ccccc3)c(F)c2)C1 (stereo unspecified) | ? | ? | 10µM* | ? | -9%
CC(C)(C)OC(=O)N(Cc1ccccc1)Cc1ccccc1OCc1ccc(NC(=O)C2CCC2)cc1 | -90* | nt | ? | nt | -28%
SMILES | HCMV antiviral | MARV entry inh | HCV inh | LASV entry inh | FMDV antiviral
Cc1ccc(N(CC(=O)NCCc2ccccc2)S(=O)(=O)N(C)C)cc1 | -4 | -24%[46.1 µM] | nt | -17%[46.1 µM] | -15%
Cc1cc(SCC(=O)NN)c2cc(Br)ccc2n1 | -66* | -10%[46.1 µM] | 3% | ? | 27%
O=S(=O)(c1ccc(F)cc1)c1nc(-c2ccco2)oc1Nc1ccc(F)cc1 | -74* | -28% | ? | -10% | 7%
O=S(=O)(Nc1ccc(F)c(Cl)c1)c1ccc(Br)s1 | ? | -4%[46.1 µM] | nt | 9%[46.1 µM] | 34%
CN(C)c1ccc(CNC(=O)C2CCN(c3nnc(-n4cccc4)s3)CC2)cc1 | ? | nt | nt | -22%[46.1 µM] | -18%
COCC(=O)Nc1cc(C(=O)N2CCCC2c2nccs2)c2c(c1)nc(-c1ccncc1)n2C (stereo unspecified) | nt | nt | nt | nt | -5%
Fc1cccc(F)c1/C=N/NC(=S)Nc1cccnc1 | ? | -8%[46.1 µM] | ? | 5% | 7%
OC(C#Cc1ccccn1)c1cccs1 (stereo unspecified) | -62* | ? | ? | -26% | 4%
CC(=O)Nc1cc(C(=O)N2CCSCC2)cc2ncn(CCc3ccccn3)c12 | nt | nt | nt | nt | -11%
Cc1ccc(NS(=O)(=O)c2ccccc2)c(NS(=O)(=O)c2ccccc2)c1 | -2 | -19%[46.1 µM] | 14% | -6%[46.1 µM] | -3%
Oc1ccc(-c2cn3cc(C(F)(F)F)ccc3n2)cc1 | -27 | 5.8µM* | -3% | 2µM* | -27%
CN(C)CCCN(C(=O)c1ccc2c(c1)CCCC2)c1nc2ccc(Cl)cc2s1 | -79* | ? | 7.9µM* | ? | 28µM*
CCOC(=O)N1CCN(C(=O)c2cc(S(=O)(=O)N3CCc4ccccc43)ccc2OC)CC1 | -14 | -10% | ? | 1.8µM* | 32%
COc1ccc(-n2nc(C(=O)NCC(=O)NC3CCCC(C)C3C)c3ccccc3c2=O)c(OC)c1 (stereo unspecified) | -61* | -14%[46.1 µM] | -14% | ? | -17%
CCC(C)Sc1nc2c(c(=O)[nH]1)C(c1cccs1)C1=C(CCCC1=O)N2 (stereo unspecified) | -93* | nt | -2% | nt | -28%
O=C1CN(C(=O)c2c(F)cccc2Cl)C(c2ccc(F)cc2)c2cc(Br)ccc2N1 (stereo unspecified) | -37 | -23%[46.1 µM] | nt | ? | -5%
COc1ccc2c([N+](=O)[O-])c(C)[nH]c2c1 | -15 | nt | nt | nt | nt
S=C(NCc1cccs1)Nc1cc(Cl)cc(Cl)c1 | -100* | ? | ? | -5%[46.1 µM] | 1%
COCCn1c(=O)c(CCc2ccccc2)nc2cnc(Oc3ccccc3)nc21 | nt | nt | nt | nt | -12%
Nc1ccc(N=Nc2ccccc2)cc1 | 24 | ? | -9% | ? | 3%
Cc1ccc(NC(=O)/C(Cl)=C\c2ccccc2)cc1 | -1 | 7.9µM* | -5% | 4.5µM* | -5%
CCOc1cc(C(=O)Nc2ccc(C)cc2O)ccc1OCC(=O)N1CCOCC1 | 22 | -6% | ? | 7% | -9%
Cc1cccc2c(N3CCCC3)nc(CNS(=O)(=O)c3ccc4ccccc4c3)nc12 | nt | nt | nt | nt | 4%
COC(=O)CC=C[C@@H](C)[C@@H](COc1ccccc1Br)OC | nt | 12%[14.2 µM] | nt | nt | nt
O=C(c1cccc(Cl)c1)N1CCCC(c2ccc(Cl)cc2)=N1 | -4 | -21% | 7.9µM* | ? | nt
CC1C(=NO)C(C)C(c2ccccc2)NC1c1ccccc1 (stereo unspecified) | -36 | -20% | 12% | -10% | -10%
